Assay outcomes deposited in PubChem by National Center for Advancing Translational Sciences (NCATS).
Compounds with a hit are over-represented: about 21% of the library has one in this group of screens.
HCV inhibitor: blocks hepatitis C virus; Huh7.5.1 HCVcc-Cre infection, luciferase reporter, 44 h; Potency, µM (top dose mostly 41.8 µM), hits mostly inhibitors; 3.4% of 340,000 active; AID 651820
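Infectious HCVcc-Cre (~0.5 moi) was added to cells just after compound, with cells seeded 4 h earlier at 1,000 per well. Luciferase activity after 44 h culture reported infection; substrate was incubated 15 min at room temperature before reading.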
CHX counter: counter-screen for Shiga toxin inhibitors: cycloheximide protein synthesis inhibition; 12% of 300,000 active; max response, %; AID 2314; cell reporter, cycloheximide protein synthesis inhibition counterscreen; in the data active means max response mostly above about 13%, no sharp cut-off; inactive means mostly below about 14%; further: read at 38.3 µM for the half of the compounds with a filed dose
Shiga inhibitor: Shiga toxin inhibition; Vero cells, Shiga toxin protein synthesis inhibition reporter; inhibition, % at 38.7 µM; 9.2% of 290,000 active; AID 2315; in the data active means inhibition mostly above about 28%, no sharp cut-off; inactive means mostly below about 43%
AMA1 RON2 block: inhibitors of Plasmodium falciparum AMA1-RON2 interaction; AlphaScreen AMA1-biotinylated RON2 peptide binding; Potency, µM (series often up to 58.2 µM), actives largely listed as inhibitors; 0.2% of 360,000 active; AID 720542; further: nearly all actives have a fitted effect of over 45% in size
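AMA1 (3D7) with his tag at 25 nM final met compounds first, then biotinylated RON2 peptide at 25 nM; detection used donor plus acceptor beads, 10 µg/mL apiece, read by AlphaScreen after 30 min at room temperature.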
Pf growth 96h: inhibits malaria parasite growth, 96 h; 6.9% of 320,000 active; AID 504834; P. falciparum luciferase reporter growth, 96 h; Potency, µM (series often up to 28.7 µM), hits mostly inhibitors
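Readout is luminescence from an integrated firefly luciferase in P. falciparum. Red cells, 2% hematocrit and 0.05% parasitemia final, were cultured with compound through two parasite generations (96 hours) at 37 C, 5% CO2.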
Pf growth 48h: P. falciparum growth inhibition at 48 hours (one generation). P. falciparum luciferase growth in erythrocytes, 48 h. Potency, µM (top dose mostly 28.7 µM), usual class: inhibitors. 5.9% of 310,000 active. AID 504832
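Luciferase-expressing P. falciparum in infected erythrocytes (2% hematocrit, 0.1% parasitemia final) in RPMI 1640/0.5% Albumax were exposed to compound for 48 hours at 37 C, 5% CO2; growth read as luminescence.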
A number is an active result; n = inactive; u = inconclusive; x = no result shown; + = active, no number; [ ] = another dose, or the depositor's remark. Unless noted, the call rests on the fitted dose curve; in most records, active means well fitted curve in the direction sought with a large enough effect; inconclusive means small, poorly fitted or top-dose-only effect, or another doubt; inactive means no such curve, though single readings can be large; an effect the other way counts as inactive or inconclusive.

SMILES	HCV inhibitor	CHX counter	Shiga inhibitor	AMA1 RON2 block	Pf growth 96h	Pf growth 48h
COc1ccc(C(=O)On2c(-c3ccc(Br)cc3)nc3ccccc3c2=O)cc1	u	31.9	92.8	n	n	n
Cc1cccc(N(Cc2cc3cc(C)ccc3[nH]c2=O)C(=O)c2cccs2)c1	u	n	n	n	7.4µM	13µM
O=C(N/N=C/c1c(O)n(-c2ccccc2)c(=S)[nH]c1=O)c1ccccc1	n	40	60	n	n	n
CCc1cc(CNC(=O)c2ccc(OC3CCN(C(C)=O)CC3)c(OC)c2)on1	n	n	n	n	n	n
COc1ccc(OCCC(=O)OCC(=O)NCc2ccccc2OC)cc1	n	x	x	n	n	n
CC1CCN(C(=O)c2cc3c(ccc4ccccc43)o2)CC1	n	19.8	76.7	n	n	n
Cn1c(=O)c2c(ncn2CC(=O)OCC(=O)c2ccc(Br)cc2)n(C)c1=O	x	x	x	n	x	x
O=C(Nc1ccon1)Nc1ccc(Cl)cc1Cl	n	24.5	41.7	n	n	n
COc1ccccc1NC(=O)COc1ccc(CO)cc1Cl	10µM	32	57	n	x	n
CC1=C(C)CC(C(=O)NNC(=O)c2cccc(Cl)c2)C(C(=O)O)C1 (stereo not drawn)	n	37	50	n[2.32 µM]	n	n
COc1cccc2ccc(CC(O)(c3ccccc3)c3ccccc3)nc12	x	x	x	n	x	x
O=C(COc1ccc(F)cc1Br)Nc1ccccc1N1CCOCC1	u	x	x	n	u	10.4µM
O=C(O/N=C1\CCS(=O)(=O)c2sccc21)c1c(F)cccc1F	n	14.4	n	u	n	n
O=C(c1cc(-c2ccccc2)nc2ccccc12)N1CCCc2ccccc21	n	n	n	u	u	2.94µM
O=C(CCn1c(=O)c2cccn2c2ccc(F)cc21)NCCc1ccccc1	10µM	n	n	n	n	n
O=C1NC(c2ccccc2)=C(c2ccc3ccccc3n2)C(c2ccc(F)cc2)N1 (stereo not drawn)	u	n	n	n	4.1µM	5.2µM
O=C(CSCc1ccccc1)Nc1cc([N+](=O)[O-])ccc1F	n	n	n	n	5.2µM	n
O=C(N/N=C\c1cc(Br)cs1)c1ccncc1	n	n	n	n	n	u
O=C1NCC(COCc2ccccc2)O1 (stereo not drawn)	n	n	n	n	5.2µM	n
COC(=O)CN(C)C(=O)c1ccc(OC2CCN(S(=O)(=O)N(C)C)CC2)cc1	n	21	33	n	u	n
Cc1cc(N2CCOCC2)nc2ccc(Cl)cc12	n	41	62	n	n	n
Cc1ccc(C)c(CSc2ncccc2C(=O)O)c1	n	n	n	n	7.4µM	n
C=CCOc1ccc(C2/C(=C(\O)c3ccc4c(c3)OCCO4)C(=O)C(=O)N2CCCN2CCOCC2)cc1 (stereo not drawn)	n	n	n	n	n	n
CCn1c(SCc2ccc(C(=O)Nc3nccs3)cc2)nnc1-c1ccc(N)cc1	u	20	n	n	x	10µM
CCCS(=O)(=O)c1nc(S(=O)(=O)c2ccc(C)cc2)c(N2CCOCC2)s1	n	n	n	n	n	12µM
SMILES	HCV inhibitor	CHX counter	Shiga inhibitor	AMA1 RON2 block	Pf growth 96h	Pf growth 48h
COc1ccc(O)c(C(=O)c2cc(C#N)c(=O)n(-c3c(C)n(C)n(-c4ccccc4)c3=O)c2)c1	n	22.4	n	n	9.28µM	u
Cn1c(CCN2CCCC2)nc2cc(NC(=O)COc3ccc(Cl)cc3)ccc21	x	x	x	n	x	x
CCOC(=O)c1[nH]c(C)c(C(=O)Nc2ccc(C)c(Cl)c2)c1C	n	9.0	n	n	n	n
Cc1ccc2[nH]c3c(=O)n(N)c(C)nc3c2c1	n	16.7	n	n	n	n
COc1cc(/C=C/CNC[C@H]2O[C@@H](n3cnc4c(N)ncnc43)[C@H](O)[C@@H]2O)ccc1O	x	x	x	n	x	x
CCC(C)OC(=O)C[N+](C)(C)CCOC1CC2CCC1(C)C2(C)C (stereo not drawn)	n	n	n	n	n	0.928µM
Cc1ccc(CCNC(=O)Cn2ccc3cc(S(=O)(=O)N4CCCC4)ccc32)cc1	u	n	n	n	n	u
COc1cc(C(=O)Nc2ccc(NC(=O)C3CC3)nc2)cc(OC)c1OC	u	n	n	n	u	n
O=C(Nc1ccccc1)N1CCCC(c2nc(-c3ccc(F)cc3)no2)C1 (stereo not drawn)	u	n	n	n	u	n
COCCNC(=O)C1(C)CCCN(Cc2csc(-c3ccc(Cl)cc3)n2)C1 (stereo not drawn)	x	x	x	n	x	x
COc1ccc(CCN2C(=O)CCC2(C)c2nnnn2-c2ccc3c(c2)OCCO3)cc1OC (stereo not drawn)	x	x	x	n	x	x
COc1ccc2[nH]c(=O)c(CNc3cccc(C)c3)cc2c1	u	29	n	n	u	u
CC(=O)c1ccc(NC(=O)C(C)N2CCN(C/C=C/c3ccccc3)CC2)cc1 (stereo not drawn)	u	n	n	n	u	u
Cc1ccc(C)c(NC(=O)C2CCCC2)c1	n	x	x	n	x	x
O=c1oc2ccc(Cl)cc2cc1-c1ccccc1	n	n	n	n	n	n
CC1(C(=O)NS(=O)(=O)c2ccc3ccccc3c2)CCN1C(=O)CC1CCCCC1 (stereo not drawn)	x	x	x	n	x	x
CCOc1ccc(C2=NNC(c3cccnc3)=Nc3ccc(OC)cc32)cc1	u	n	n	n	u	u
CCOC(=O)CSc1nc2cc(C(=O)N3CCC(C(N)=O)CC3)ccc2c(=O)n1C1CCCCC1	n	n	n	n	n	u
COc1ccc(-c2cc(C(F)(F)F)nc(SCCC(=O)N3CCN(C)CC3)n2)cc1	n	x	x	n	x	x
CCS(=O)(=O)c1nc(S(=O)(=O)c2ccc(Cl)cc2)c(N2CCc3ccccc3C2)s1	n	n	n	n	2.9µM	9.3µM
COc1ccc2cc1Oc1ccc(cc1)C[C@H]1c3cc(c(OC)cc3CCN1C)Oc1c(OC)c(OC)cc3c1[C@@H](C2)N(C)CC3	u	x	x	n	1.5µM	2.3µM
CC(C(=O)NCCSCc1cccc(Cl)c1)N(c1ccccc1)S(C)(=O)=O (stereo not drawn)	n	n	n	n	u	n[0.00184 µM]
[2H]c1c([2H])c([2H])c(-c2nc(N3CCCCCC3)sc2C(=O)c2ccccc2)c([2H])c1[2H]	u	n	n	n	4.1µM	u
CCC1CCCCN1CCCNC(=O)c1cn(CC)c2ccc(S(=O)(=O)N(C)C3CCCCC3)cc2c1=O (stereo not drawn)	u	n	n	n	u	u
CCOC(=O)N1CCN(C(=O)C[C@@H]2C[C@@]3(C(=O)OCC)CCCC=C3N(Cc3ccccc3)C2=O)CC1	x	x	x	n	x	x
COc1ccc(NC(=O)N(C)C[C@H]2Oc3c(NC(=O)c4nc5ccccc5s4)cccc3C(=O)N([C@@H](C)CO)C[C@H]2C)cc1	u	x	x	n	x	x
Cc1cc2n(n1)SC(Nc1ccc(F)cc1)N2 (stereo not drawn)	n	13	41	n	n	n
COc1ccc(C(C(=O)NC2CCCC2)N(Cc2cccnc2)C(=O)Cc2cccs2)c(OC)c1 (stereo not drawn)	n	n	n	n	u	n
